# Data as given in PMC3795721, “Screening for Protein-DNA Interactions by Automatable DNA-Protein Interaction ELISA”.
# Target: AT4G31550 (Arabidopsis thaliana, UniProt Q9SV15 228-325)
# Test: DPI-ELISA; DPI-ELISA, streptavidin 384-well plate, 1-2 pmol biotinylated dsDNA per well, crude native E. coli extract, anti-His detection; buffer as in Brand et al. [46],; high values mean tight binding
# Conditions: tags: C-terminal His (pET-DEST42); label: 5' biotin on forward strand; dsDNA, one strand shown
# Sequence of AT4G31550 (Q9SV15 228-325): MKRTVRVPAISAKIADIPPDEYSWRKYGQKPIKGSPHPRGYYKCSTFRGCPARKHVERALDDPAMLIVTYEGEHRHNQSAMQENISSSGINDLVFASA
row,Sequence,binding signal [absorbance]
1,AAAAAATGACCAGGCCTCGAGCAAAAA,0.665 ± 0.0636
2,AAAAAACTCGACATAGAATGCGGAAAAAAA,0.655 ± 0.106
3,AAAAAATTCCGGCTTGACGCTGCATAAAAA,0.655 ± 0.106
4,AAAAAATTCACTTTTACCTTTGTGTTAAAA,0.555 ± 0.0919
5,AAAAAATTGTGCCTCTGCCCTCGCCTAAAA,0.62 ± 0.127
6,AAAAAATGTGCCCGTGTGTGCTCGCGAAAA,0.73 ± 0.0849
7,AAAAAAGTGTTTGTGCTTCTCTCTGTAAAA,0.58 ± 0.0707
8,AAAAAACGGGATTCGAAACTTTTTGTAAAA,0.54 ± 0.099
9,AAAAAAAAATCGAATTTGGACTTCCGAAAA,0.775 ± 0.0354
10,AAAAAACCCGTTCTACCTTATTCCTGAAAA,0.525 ± 0.106
11,AAAAAATCTTCACCTCACTTCGGTTTAAAA,0.67 ± 0.0566
12,AAAAAAAAGTGCCAACGTTCAAGAAAAA,0.38 ± 0.099
13,AAAAAAATATTTGAGCTAGGTTATCAAAAA,0.57 ± 0.113
14,AAAAAATGTCTAGACTCGGACATTCGAAAA,0.54 ± 0.0566
15,AAAAAATCCGTTCCCATTTGTCCGTCAAAA,0.58 ± 0.0849
16,AAAAAACTACTACCTTTGCCTAAGCGAAAA,0.685 ± 0.0919
17,AAAAAATCAAAACAACGATGCCGTTAAAAA,0.73 ± 0.0849
18,AAAAAAAGCTTCTATAGCTCCATGGAAAA,0.515 ± 0.106
19,AAAAAATAGGCGTTATGGCTAACACCAAAA,0.685 ± 0.106
20,AAAAAACATCGCTGTCGTTGACGTTGAAAA,3.48 ± 0.474
21,AAAAAATTCTAACTTAGCCTATGTCCAAAA,0.695 ± 0.163
22,AAAAAACGCTTTCAGTTTTGATCTTAAAAA,0.495 ± 0.0778
23,AAAAAACGTATTGATGTCTATTTCAAAAAA,0.575 ± 0.0919
24,AAAAAACCTACGATGGTTCTGATCTTAAAA,0.655 ± 0.12
